Measured values: PubChem BioAssay (NCATS)
Inconclusive results are not listed. Active and inactive are the calls of the source. Calls follow the shape of the dose curve; as a rule, active = well fitted cell-killing curve with a large enough effect in the repeat runs; inconclusive = weak or mixed curves, or effect the other way; inactive = flat fitted curve, though single readings scatter.

Test: qHTS assay for small molecule antagonists of the retinoid-related orphan receptor gamma (ROR-gamma) signaling pathway - cell viability counter screen (AID 720652);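 also: compound exposure lasted 16 hr before ATP read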
Settings: RORgamma reporter cell line viability counter screen; series mostly up to 92.2 µM; activity change, negative = cytotoxicity: at the top concentration
Text: National Center for Advancing Translational Sciences [NCATS]
NIH Chemical Genomics Center [NCGC]
National Institutes of Environmental Health Sciences [NIEHS]
National Toxicology Program [NTP]
Nuclear steroid hormone receptors are involved in many biological processes including inflammatory responses, cell proliferation, and apoptosis. Environmental factors or compounds disrupting these nuclear receptor pathways and gene expression may promote susceptibility to immunotoxicants and autoimmune diseases. One important group of these expression factors are the retinoid-related orphan receptors. To assess compounds that may interfere with the retinoid-related orphan receptor gamma (ROR-gamma) transcription factor, a cell-based luciferase assay was used.
The CHO cell-based assay utilizes a TET-inducible ROR expression factor and ROR response element-LUC reporter gene. Reporter activity was induced using doxycycline and measured after 16hr incubation. Luminescence was read using Viewlux (PerkinElmer), where a decrease in reporter activity would show a decrease in luminescence. The cytotoxicity of the compounds against ROR response-Luc reporter gene cell line was quantified by measuring the intracellular ATP content.
1,000 cells in 4 uL/well were dispensed into white wall/solid bottom 1536-well plates using a Multidrop Combi (Thermo Scientific) dispenser. Following incubation at 37 C and 5% CO2 for 5 hr, 23 nL compound or DMSO vehicle were transferred by a pin tool, then the plates were treated with 1 ul doxycycline to induce reporter gene activity. After 16 hr incubation at 37 C and 5% CO2, 5 uL/well of CellTiter-Glo reagent (Promega) was then added to each plate using a Flying Reagent Dispenser and incubated at room temperature for 30 min. The luminescence intensity was quantified on a ViewLux plate reader (PerkinElmer).
% is scaled to controls: 0 for no effect and ±100 for the full control effect; potency is read from the fitted curve at half-maximal effect.

| SMILES | activity change, negative = cytotoxicity | Potency |
| --- | --- | --- |
| O=C(O)Cc1cccc2ccccc12 | 9.61% (inactive) | – |
| CC(=O)O[C@]1(C(C)=O)CC[C@H]2[C@@H]3C=C(Cl)C4=CC(=O)[C@@H]5C[C@@H]5[C@]4(C)[C@H]3CC[C@@]21C | 15.3% (inactive) | – |
| O=c1cc(-c2ccc(O)cc2)oc2cc(O)cc(O)c12 | 16.6% (inactive) | – |
| O=C1NC(=O)C(c2ccccc2)(c2ccccc2)N1 | -8.24% (inactive) | – |
| O=c1[nH]cnc2c1ncn2[C@H]1CC[C@@H](CO)O1 | 5.78% (inactive) | – |
| O=C(O)c1cc(O)c2c(c1)C(=O)c1cccc(O)c1C2=O | 4.36% (inactive) | – |
| CCCCC1C(=O)N(c2ccccc2)N(c2ccccc2)C1=O | -6.73% (inactive) | – |
| CC(=O)c1ccc(S(=O)(=O)NC(=O)NC2CCCCC2)cc1 | 5.33% (inactive) | – |
| CC/C(=C(\c1ccccc1)c1ccc(OCCN(C)C)cc1)c1ccccc1 | – | 66.8 µM (active) |
| CC1=C(/C=C/C(C)=C/C=C/C(C)=C/C(=O)Nc2ccc(O)cc2)C(C)(C)CCC1 | – | 26.6 µM (active) |
| CCCNC(=O)NS(=O)(=O)c1ccc(Cl)cc1 | -27.9% (inactive) | – |
| CN(C)CCC(c1ccccc1)c1ccccn1 (stereo not drawn) | 4.35% (inactive) | – |
| CCn1cc(C(=O)O)c(=O)c2ccc(C)nc21 | 7.87% (inactive) | – |
